# Laboratory results as given in the supplement of paper PMC12067093, “Discovery and optimisation of a covalent ligand for TRIM25 and its application to targeted protein ubiquitination” (Chemical Science, 2025).
# About 21,000 targets were measured; listed, in parts, are those with the largest changes and a random draw of the rest.
# Compound: Cc1cc(ccc1-c1ccccc1)C(=O)N1CCCN(CC1)C(=O)CCl [compound 10]
# Assay: probe-labelled cysteine peptide fold change vs DMSO (competition) (log2 fold change); higher = less target engagement (more negative = stronger competition)
# Conditions: THP-1, incubation time: 4 h
# 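Note: competitive profiling in live THP-1 cells: cysteine peptides tagged with an iodoacetamide desthiobiotin (IA-DTB) probe, intensity after compound treatment relative to DMSO-treated cells.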
# UniProt P49023, sequence (P49023 whole entry, looked up): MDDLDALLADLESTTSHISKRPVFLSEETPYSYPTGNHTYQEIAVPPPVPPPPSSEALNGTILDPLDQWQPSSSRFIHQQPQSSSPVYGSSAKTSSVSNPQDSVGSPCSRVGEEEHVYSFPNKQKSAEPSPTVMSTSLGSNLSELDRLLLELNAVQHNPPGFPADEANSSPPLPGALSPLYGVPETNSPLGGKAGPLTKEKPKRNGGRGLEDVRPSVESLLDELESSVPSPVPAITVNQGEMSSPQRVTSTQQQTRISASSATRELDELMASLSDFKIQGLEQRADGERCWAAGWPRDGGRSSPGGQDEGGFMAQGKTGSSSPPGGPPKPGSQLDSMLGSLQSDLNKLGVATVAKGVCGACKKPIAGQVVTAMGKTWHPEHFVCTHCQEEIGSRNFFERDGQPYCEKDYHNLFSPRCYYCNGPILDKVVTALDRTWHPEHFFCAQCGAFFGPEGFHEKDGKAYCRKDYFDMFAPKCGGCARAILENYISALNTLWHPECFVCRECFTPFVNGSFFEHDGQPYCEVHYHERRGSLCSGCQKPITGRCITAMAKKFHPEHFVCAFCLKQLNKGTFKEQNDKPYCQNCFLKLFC
# UniProt Q96BW5, sequence (Q96BW5 whole entry, looked up): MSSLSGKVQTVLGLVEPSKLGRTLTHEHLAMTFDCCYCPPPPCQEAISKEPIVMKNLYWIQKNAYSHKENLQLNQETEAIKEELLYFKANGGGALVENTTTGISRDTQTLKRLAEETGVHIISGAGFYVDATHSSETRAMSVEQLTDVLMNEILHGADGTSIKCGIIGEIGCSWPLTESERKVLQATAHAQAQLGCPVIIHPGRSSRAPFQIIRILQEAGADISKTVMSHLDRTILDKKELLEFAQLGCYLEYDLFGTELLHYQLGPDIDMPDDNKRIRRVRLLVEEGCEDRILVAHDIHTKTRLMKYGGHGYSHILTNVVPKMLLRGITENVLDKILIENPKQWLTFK
# UniProt Q96PM5, sequence (Q96PM5 whole entry, looked up): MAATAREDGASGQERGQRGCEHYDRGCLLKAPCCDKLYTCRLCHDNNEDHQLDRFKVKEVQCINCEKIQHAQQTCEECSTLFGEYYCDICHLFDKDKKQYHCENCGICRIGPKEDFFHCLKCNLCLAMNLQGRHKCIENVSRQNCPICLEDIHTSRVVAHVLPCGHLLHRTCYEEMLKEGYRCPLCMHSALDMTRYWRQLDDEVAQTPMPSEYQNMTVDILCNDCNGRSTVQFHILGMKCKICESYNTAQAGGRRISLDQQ
# UniProt P11908, sequence (P11908 whole entry, looked up): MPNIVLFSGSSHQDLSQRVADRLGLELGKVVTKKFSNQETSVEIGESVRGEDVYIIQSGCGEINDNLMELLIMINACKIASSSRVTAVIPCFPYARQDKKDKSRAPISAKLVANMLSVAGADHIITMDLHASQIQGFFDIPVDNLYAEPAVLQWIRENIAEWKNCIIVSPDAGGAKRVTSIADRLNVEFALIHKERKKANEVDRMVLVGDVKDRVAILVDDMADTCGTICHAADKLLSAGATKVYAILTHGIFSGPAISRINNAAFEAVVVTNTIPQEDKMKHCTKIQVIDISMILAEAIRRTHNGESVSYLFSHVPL
# UniProt Q06124, sequence (Q06124 whole entry, looked up): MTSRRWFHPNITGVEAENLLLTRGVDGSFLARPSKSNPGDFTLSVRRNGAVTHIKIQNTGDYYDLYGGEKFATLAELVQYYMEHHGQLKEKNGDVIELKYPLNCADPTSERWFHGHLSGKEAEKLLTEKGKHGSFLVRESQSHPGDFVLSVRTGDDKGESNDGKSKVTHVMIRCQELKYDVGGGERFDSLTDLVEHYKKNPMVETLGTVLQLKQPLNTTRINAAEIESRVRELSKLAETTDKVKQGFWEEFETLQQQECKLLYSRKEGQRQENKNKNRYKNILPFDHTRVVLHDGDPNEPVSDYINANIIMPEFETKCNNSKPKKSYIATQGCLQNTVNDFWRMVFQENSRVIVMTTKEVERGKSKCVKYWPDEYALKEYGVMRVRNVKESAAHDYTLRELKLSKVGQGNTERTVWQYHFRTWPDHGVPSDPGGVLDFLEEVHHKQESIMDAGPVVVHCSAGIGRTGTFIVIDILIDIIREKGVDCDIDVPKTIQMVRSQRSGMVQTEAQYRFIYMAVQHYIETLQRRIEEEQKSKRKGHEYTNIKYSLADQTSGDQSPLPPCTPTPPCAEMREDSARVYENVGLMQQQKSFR
# UniProt O43566, sequence (O43566 whole entry, looked up): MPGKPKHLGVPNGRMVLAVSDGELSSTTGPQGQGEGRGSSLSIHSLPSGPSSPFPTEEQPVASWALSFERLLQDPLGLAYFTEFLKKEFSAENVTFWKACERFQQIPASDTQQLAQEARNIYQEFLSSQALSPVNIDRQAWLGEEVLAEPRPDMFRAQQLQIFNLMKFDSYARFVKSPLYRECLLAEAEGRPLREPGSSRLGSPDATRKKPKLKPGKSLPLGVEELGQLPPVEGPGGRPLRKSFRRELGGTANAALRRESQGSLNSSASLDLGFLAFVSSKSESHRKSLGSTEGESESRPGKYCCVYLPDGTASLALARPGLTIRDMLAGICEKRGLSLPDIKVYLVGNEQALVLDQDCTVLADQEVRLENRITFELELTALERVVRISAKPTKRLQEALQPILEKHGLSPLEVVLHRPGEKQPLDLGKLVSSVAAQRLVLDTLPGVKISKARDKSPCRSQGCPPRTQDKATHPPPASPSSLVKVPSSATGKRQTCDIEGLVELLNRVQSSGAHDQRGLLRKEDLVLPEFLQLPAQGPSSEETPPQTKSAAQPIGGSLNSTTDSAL
# UniProt Q9Y508, sequence (Q9Y508 whole entry, looked up): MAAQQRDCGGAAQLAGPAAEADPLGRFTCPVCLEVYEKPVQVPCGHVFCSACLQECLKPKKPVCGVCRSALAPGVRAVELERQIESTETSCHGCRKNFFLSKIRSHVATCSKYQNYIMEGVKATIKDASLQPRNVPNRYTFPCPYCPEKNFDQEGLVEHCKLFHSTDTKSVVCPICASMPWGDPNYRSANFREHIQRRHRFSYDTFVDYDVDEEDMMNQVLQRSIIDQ
# UniProt P17980, sequence (P17980 whole entry, looked up): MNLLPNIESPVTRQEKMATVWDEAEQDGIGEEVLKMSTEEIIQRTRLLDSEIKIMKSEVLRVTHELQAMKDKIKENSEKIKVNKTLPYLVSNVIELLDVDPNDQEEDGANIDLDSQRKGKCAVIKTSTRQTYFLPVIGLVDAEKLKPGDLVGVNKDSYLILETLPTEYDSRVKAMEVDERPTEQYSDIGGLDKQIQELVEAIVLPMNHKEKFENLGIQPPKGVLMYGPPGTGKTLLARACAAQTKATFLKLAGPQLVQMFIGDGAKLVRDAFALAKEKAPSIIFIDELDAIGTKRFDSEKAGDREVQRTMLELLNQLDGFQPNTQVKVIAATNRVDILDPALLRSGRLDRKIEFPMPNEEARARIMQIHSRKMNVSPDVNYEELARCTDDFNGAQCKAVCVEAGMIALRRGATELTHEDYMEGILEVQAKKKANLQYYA
# UniProt Q9Y3T6, sequence (Q9Y3T6 whole entry, looked up, other chains not shown): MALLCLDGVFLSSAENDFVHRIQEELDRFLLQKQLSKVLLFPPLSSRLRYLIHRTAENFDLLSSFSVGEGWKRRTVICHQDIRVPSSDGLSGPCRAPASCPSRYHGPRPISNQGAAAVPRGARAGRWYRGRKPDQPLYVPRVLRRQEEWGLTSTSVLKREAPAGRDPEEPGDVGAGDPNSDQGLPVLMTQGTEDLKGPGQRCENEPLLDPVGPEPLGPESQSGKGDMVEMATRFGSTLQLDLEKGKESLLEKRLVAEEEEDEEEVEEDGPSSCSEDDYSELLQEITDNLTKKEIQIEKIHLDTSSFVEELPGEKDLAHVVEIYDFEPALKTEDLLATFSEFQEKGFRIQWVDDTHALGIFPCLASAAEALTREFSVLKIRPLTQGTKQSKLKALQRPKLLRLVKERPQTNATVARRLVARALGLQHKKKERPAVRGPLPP
# UniProt O14818, sequence (O14818 whole entry, looked up): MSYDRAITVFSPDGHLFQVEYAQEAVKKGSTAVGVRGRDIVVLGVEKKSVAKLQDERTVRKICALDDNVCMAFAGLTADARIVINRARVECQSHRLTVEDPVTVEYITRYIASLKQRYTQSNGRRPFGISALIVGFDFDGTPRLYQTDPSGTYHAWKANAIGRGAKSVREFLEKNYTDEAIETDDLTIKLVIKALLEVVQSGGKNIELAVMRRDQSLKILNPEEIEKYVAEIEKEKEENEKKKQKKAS
# UniProt P28062, sequence (P28062 whole entry, looked up): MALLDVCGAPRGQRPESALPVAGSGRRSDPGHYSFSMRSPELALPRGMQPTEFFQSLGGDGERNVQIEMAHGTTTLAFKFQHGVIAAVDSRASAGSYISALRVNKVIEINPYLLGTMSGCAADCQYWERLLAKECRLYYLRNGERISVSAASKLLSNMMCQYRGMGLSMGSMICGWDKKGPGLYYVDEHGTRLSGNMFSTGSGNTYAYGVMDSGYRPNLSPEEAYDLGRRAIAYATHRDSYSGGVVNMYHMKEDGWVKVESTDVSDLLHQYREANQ
Target,probe-labelled cysteine peptide fold change (10 µM),probe-labelled cysteine peptide fold change (50 µM)
RAD54L2_Q9Y4B4_1143_MAASGSQGPSCESTSNGR (UniProt Q9Y4B4),-0.204,-0.485
RGS14_O43566_183_ECLLAEAEGR (UniProt O43566),-0.0353,0.16
PRPS2_P11908_165_NCIIVSPDAGGAKR (UniProt P11908),0.121,-0.113
PXN_P49023_387_TWHPEHFVCTHCQEEIGSR (UniProt P49023),-0.0992,-0.106
RNF114_Q9Y508_160_NFDQEGLVEHCK (UniProt Q9Y508),0.0873,0.126
PTPN11_Q06124_318_CNNSKPK (UniProt Q06124),-0.31,-1.11
PTER_Q96BW5_196_VLQATAHAQAQLGCPVIIHPGR (UniProt Q96BW5),0.2,0.329
RCHY1_Q96PM5_43_LCHDNNEDHQLDR (UniProt Q96PM5),0.344,2.12
PSMB8_P28062_7_ALLDVCGAPR (UniProt P28062),-0.068,-0.273
PRKCQ_Q04759_193_QCNAAIHK (UniProt Q04759),-0.474,-0.576
PSMC3_P17980_240_ACAAQTK (UniProt P17980),-0.0208,-0.0025
R3HCC1_Q9Y3T6_5_ALLCLDGVFLSSAENDFVHR (UniProt Q9Y3T6+R3HCC1),0.242,0.0812
PSMA7_O14818_91_ARVECQSHR (UniProt O14818),-0.0556,0.107
RGPD3_A6NKT7_349_GEAGQNLLEMMACDR<|>RGPD1_P0DJD0_340_GEAGQNLLEMMACDR<|>RGPD2_P0DJD1_348_GEAGQNLLEMMACDR<|>RANBP2_P49792_348_GEAGQNLLEMMACDR<|>RGPD4_Q7Z3J3_349_GEAGQNLLEMMACDR (UniProt Q7Z3J3+P49792+P0DJD1+P0DJD0+A6NKT7),-0.0339,0.0903
